Assay outcomes (PubChem)
GRP78 ERSR act: induces the endoplasmic reticulum stress response in human glioma cells; U87-MG GRP78 promoter luciferase reporter, 16 h; Potency, µM, without a hit: top-dose activation, actives largely listed as activators; 420,000 tested, 0.02% active; note: potency is the fitted concentration of half-maximal effect; series mostly up to about 76 µM; % of control where 0% means no effect; nearly all actives have a fitted effect of over 35% in size
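ERSR induction read as luciferase luminescence (Bright-Glo, 10 min at room temperature) in stably transfected human U87-MG glioma cells exposed to compounds for 16 h, using GRP78 as sensor.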
G9a block: blocks human histone lysine methyltransferase G9a; Potency, µM (doses to about 102 µM), inactives show at the highest dose activity, negative = inhibition, hits mostly inhibitors; 350,000 tested, 8.8% active; G9a H3K9 monomethylation, AlphaScreen, 2 h; note: potency is the fitted concentration of half-maximal effect; % is set by controls: 0 for no effect and ±100 for the full control effect; nearly all actives have a fitted effect of over 75% in size
Target sequence (Q96KQ7 913-1193 limits assumed): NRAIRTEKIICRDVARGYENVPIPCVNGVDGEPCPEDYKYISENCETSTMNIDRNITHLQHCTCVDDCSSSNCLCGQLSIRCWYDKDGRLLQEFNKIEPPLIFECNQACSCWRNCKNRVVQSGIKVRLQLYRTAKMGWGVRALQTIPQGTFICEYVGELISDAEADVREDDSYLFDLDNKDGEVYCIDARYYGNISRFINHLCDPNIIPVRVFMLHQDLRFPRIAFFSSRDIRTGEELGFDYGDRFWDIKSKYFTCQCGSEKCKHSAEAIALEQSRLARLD
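AlphaScreen detection with an anti-monomethyl H3K9 antibody quantified product after a 2 h room-temperature reaction containing 500 nM biotinylated H3K9 peptide, 20 µM SAM and 20 nM enzyme, which had been preincubated 15 min with compound.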
12-LOX inh: blocks human arachidonate 12S-lipoxygenase. Potency, µM (series often up to 108 µM), without a hit: at the top dose activity change, negative = inhibition, hits mostly inhibitors. P18054. purified 12hLO, xylenol orange hydroperoxide absorbance. 580,000 tested, 1.1% active; note: potency is the fitted concentration of half-maximal effect; % is set by controls: 0 for no effect and ±100 for the full control effect
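Purified human 12hLO (150 nM final) in 25 mM Hepes, 0.01% Triton X-100, pH 7.0 was preincubated 15 min at room temperature with compound. Then 40 uM arachidonic acid was added, 30 min. Hydroperoxide was read by Fe-XO absorbance ratio 573/405 nm.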
VDR inhibitor: vitamin D3 receptor (human) inhibition. Potency, µM, without a hit: max response, negative = inhibition, actives largely listed as inhibitors. 400,000 tested, 0.93% active. VDR-SRC2-3 peptide fluorescence polarization, 2 h; note: potency is the fitted concentration of half-maximal effect; % is set by controls: 0 for no effect and ±100 for the full control effect
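Two reagent solutions held at 4 deg C in the dark were dispensed, compounds pinned at 23 nl, and the mixture incubated 2 h at room temperature. Read-out: fluorescence polarization of VDR–SRC2-3 peptide binding.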
Sfp PPTase inh: Sfp phosphopantetheinyl transferase inhibition. Q9F4F7. Biochemical Sfp PPTase activity, qHTS. Potency, µM, for inactives: largest response in the series, negative = inhibition, hits mostly inhibitors. 310,000 tested, 3.5% active. AID 1490;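 note: the enzyme is Sfp with the accession as filed and its product quenches rhodamine fluorescence; potency is the fitted concentration of half-maximal effect; 0% = enzyme reaction without inhibitor and -100% = no enzyme wells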
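With Hepes-Na pH 7.6 buffer containing 10 mM MgCl2, Sfp (15 nM) modified BHQ-2-YbbR (12.5 uM) using rhodamine-CoA (5 uM). Two reads 30 minutes apart at 525/598 nm yielded each well's rate.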
USP1 UbRho: blocks human USP1/UAF1 cleavage of Ub-Rhodamine | shares compounds with VDR inhibitor | Ub-Rhodamine cleavage, fluorescence kinetic read | Potency, µM (top dose mostly 114 µM), for inactives: at the top dose activity change, negative = inhibition, actives largely listed as inhibitors | 50 tested, 50% active | AID 540327
VDR confirm: confirmation of human vitamin D receptor inhibitors; VDR-coactivator inhibition assay, qHTS confirmation; shares compounds with VDR inhibitor; Potency, µM, usual class: inhibitors; 840 tested, 89% active; note: potency is the fitted concentration of half-maximal effect
VDR FP fluor: confirmation of human VDR-coactivator binding inhibitors, fluorescein label; 840 tested, 48% active; VDR-coactivator binding, fluorescein fluorescence polarization; AID 602200; shares compounds with VDR inhibitor; Potency, µM (series often up to 57.1 µM), inactives show at the highest dose activity change, negative = inhibition, actives largely listed as inhibitors; note: potency is the fitted concentration of half-maximal effect
VDR bla: confirmation of human vitamin D receptor inhibitors in reporter cells; shares compounds with VDR inhibitor; VDR beta-lactamase reporter cells, FRET ratio; cells co-treated with VDR agonist LG190178; Potency, µM (series often up to 46.1 µM), for inactives: at the top dose activity change, negative = inhibition, actives largely listed as inhibitors; 840 tested, 23% active; AID 602202; note: potency is the fitted concentration of half-maximal effect; % is set by controls: 0 for no effect and ±100 for the full control effect
VDR viability: counter-screen for vitamin D receptor inhibitors: cytotoxicity. shares compounds with VDR inhibitor. cytotoxicity counter-screen, cell viability, qHTS. Potency, µM (series often up to 48.3 µM), without a hit: top-dose activity change, negative = cytotoxicity, most hits filed as cytotoxic. 840 tested, 18% active. AID 602204;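 note: potency is the fitted concentration of half-maximal effect; plate controls were DMSO for no effect and high-concentration cycloheximide for full effect; nearly all actives have a fitted effect of over 75% in size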
Active calls of the source: *; ? = inconclusive; / = no result shown; [ ] = remark or other dose. This excerpt belongs to a sample that is enriched for hits. Calls come from the whole dose curve; as a rule, active = well fitted curve in the direction sought with a large enough effect; inconclusive = small, poorly fitted or top-dose-only effect, or another doubt; inactive = no such curve, though single readings can be large; an effect the other way counts as inactive or inconclusive.

SMILES | GRP78 ERSR act | G9a block | 12-LOX inh | VDR inhibitor | Sfp PPTase inh | VDR confirm | VDR FP fluor | VDR bla | VDR viability | others
COC(=O)C1=Nc2ccccc2/C1=C\c1c(O)n(-c2ccc(Br)cc2)c(=O)[nH]c1=O | 10% | 16µM* | 35µM* | 79µM* | 45µM* | 21* | ? | 30% | -9%
CCN1CCN(c2ccc(Cl)nn2)C(=O)C1 | / | / | 19%[176 µM] | / | / | / | / | / | /
O=[N+]([O-])c1cc([N+](=O)[O-])c2ccccc2c1 | -4% | / | -13%[57.4 µM] | / | / | / | / | / | /
COc1ccc(CNCCc2c[nH]c3ccccc23)c(OC)c1 | / | / | 2% | / | / | / | / | / | /
N#CC(C#N)=NNc1ccc(-n2ccc(C(F)(F)F)n2)cc1 | 1% | 32µM* | 28µM* | 20µM* | -4% | 3* | ? | ? | ?
NC(Cc1cc(O)c(O)cc1O)C(=O)O (stereo not drawn) | -5% | 0.45µM* | ? | 45µM* | / | / | / | / | / | USP1 UbRho=12µM*
O=c1nc(/C=C/c2ccc(Cl)cc2Cl)cc(C(F)(F)F)[nH]1 | ? | -2% | 20% | 10µM* | -17% | 7.5* | 3.2µM* | ? | 37%
O=C(O)CCCC(=O)N1C[C@@H]2C[C@H](C1)c1ccc(-c3ccc(Cl)cc3)c(=O)n1C2 | / | / | 8%[176 µM] | / | / | / | / | / | /
CN1CCN(Cc2cccc(OC(F)F)c2)CC1CCO (stereo not drawn) | / | / | 10% | / | / | / | / | / | /
O=C1NC(=O)C(=Cc2ccccc2OCCOc2ccc([N+](=O)[O-])cc2)C(=O)N1 | 2% | 16µM* | / | 45µM* | 50µM* | 27* | 10µM* | 20% | ?
NC(=O)C1=NO[C@@H]2CN(CC3CCCCC3)C[C@H]12 | / | / | 8%[176 µM] | / | / | / | / | / | /
CC[C@H]1CN2CC[C@H]1C[C@@H]2CN(Cc1cccs1)Cc1cccs1 | / | / | 45%[176 µM] | / | / | / | / | / | /
CN1C(=O)C(=Cc2ccccc2OS(=O)(=O)c2ccccc2)C(=O)N(C)C1=O | -6% | / | ? | 25µM* | 35µM* | 27* | 11µM* | 20% | -13%
COc1ccccc1N1CCN(Cc2ccccc2F)CC1 | -2% | -44%[2.33 µM] | -20% | -3% | -23% | / | / | / | /
CSCCCN=C=S | / | / | -5%[176 µM] | / | / | / | / | / | /
COc1cc2c(cc1O)[C@H]1Cc3ccc(OC)c(O)c3CN1CC2 | -3% | 2%[21.5 µM] | / | -11% | 9% | / | / | / | / | USP1 UbRho=?
O=C(NCc1ccncc1)C1CNCC12CCOCC2 (stereo not drawn) | / | / | 5% | / | / | / | / | / | /
